Laboratory results: the supplement of paper PMC9694430

Experiments:
Experiment in all cases: thermal shift delta Tm vs DMSO control; higher = stronger stabilization (binding)
Conditions in all cases: 12.5 µM; protein concentration 2 µM
LOC_OS02G45750-cb003 = tested on: LOC_OS02G45750-cb003
Method in brief: (§1)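 Purified, E. coli-expressed rice kinase domain constructs were tested by differential scanning fluorimetry in 96-well plates: 19.5 μl of 2 μM kinase in 100 mM potassium phosphate pH 7.5, 150 mM NaCl, 10% glycerol, 5 × SYPRO Orange, plus compound in DMSO. Fluorescence was read from 25°C to 95°C at 0.05°C/s. Melting temperatures came from Boltzmann fits, and the shift is the triplicate mean relative to protein with DMSO alone.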

LOC_OS02G54510-cb004 = tested on: LOC_OS02G54510-cb004
Method in brief: as §1

LOC_OS03G04050-cb001 = tested on: LOC_OS03G04050-cb001
Method in brief: as §1

LOC_OS03G12390-cb001 = tested on: LOC_OS03G12390-cb001
Method in brief: as §1

LOC_OS03G27990-cb004 = tested on: LOC_OS03G27990-cb004
Method in brief: as §1

LOC_OS03G50450-cb001 = tested on: LOC_OS03G50450-cb001
Method in brief: as §1

LOC_OS03G50810-cb003 = tested on: LOC_OS03G50810-cb003
Method in brief: as §1

LOC_OS04G35114-cb001 = tested on: LOC_OS04G35114-cb001
Method in brief: as §1

LOC_OS04G38480-cb003 = tested on: T1, LOC_OS04G38480-cb003
T1 sequence (whole entry): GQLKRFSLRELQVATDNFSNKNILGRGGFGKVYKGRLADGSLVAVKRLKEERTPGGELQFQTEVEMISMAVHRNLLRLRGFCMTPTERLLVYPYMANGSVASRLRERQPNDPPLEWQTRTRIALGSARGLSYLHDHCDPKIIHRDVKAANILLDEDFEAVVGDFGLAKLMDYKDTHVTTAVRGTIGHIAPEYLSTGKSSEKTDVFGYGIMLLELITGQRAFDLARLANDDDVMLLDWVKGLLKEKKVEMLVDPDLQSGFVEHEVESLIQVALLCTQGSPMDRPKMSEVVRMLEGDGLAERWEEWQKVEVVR
Method in brief: as §1

LOC_OS04G41100-cb001 = tested on: T2, LOC_OS04G41100-cb001
T2 sequence (whole entry): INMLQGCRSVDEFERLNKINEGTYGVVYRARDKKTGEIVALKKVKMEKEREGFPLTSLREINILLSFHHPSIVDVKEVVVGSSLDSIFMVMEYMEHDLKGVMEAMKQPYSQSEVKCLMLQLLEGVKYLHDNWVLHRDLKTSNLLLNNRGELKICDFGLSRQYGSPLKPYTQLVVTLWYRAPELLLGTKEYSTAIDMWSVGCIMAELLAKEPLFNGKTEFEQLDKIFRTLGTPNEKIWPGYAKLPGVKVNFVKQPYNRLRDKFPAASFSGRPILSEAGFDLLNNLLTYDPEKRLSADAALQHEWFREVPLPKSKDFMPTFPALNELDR
Method in brief: as §1

LOC_OS04G57630-cb004 = tested on: LOC_OS04G57630-cb004
Method in brief: as §1

LOC_OS05G07850-cb002 = tested on: LOC_OS05G07850-cb002
Method in brief: as §1

LOC_OS05G16824-cb004 = tested on: LOC_OS05G16824-cb004
Method in brief: as §1

LOC_OS05G28520-cb001 = tested on: LOC_OS05G28520-cb001
Method in brief: as §1

LOC_OS05G30820-cb001 = tested on: LOC_OS05G30820-cb001
Method in brief: as §1

LOC_OS05G43570-cb004 = tested on: LOC_OS05G43570-cb004
Method in brief: as §1

LOC_OS06G16330-cb003 = tested on: LOC_OS06G16330-cb003
LOC_OS06G16330-cb003, sequence (as listed by the source): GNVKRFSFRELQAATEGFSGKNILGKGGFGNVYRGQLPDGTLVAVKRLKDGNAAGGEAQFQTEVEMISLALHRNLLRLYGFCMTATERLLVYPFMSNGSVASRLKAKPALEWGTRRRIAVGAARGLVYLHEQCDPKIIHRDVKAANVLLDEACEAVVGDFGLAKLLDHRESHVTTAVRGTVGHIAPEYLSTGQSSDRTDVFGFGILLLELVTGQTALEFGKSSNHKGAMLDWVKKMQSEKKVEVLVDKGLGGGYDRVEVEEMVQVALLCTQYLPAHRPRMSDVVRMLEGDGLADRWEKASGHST
Method in brief: as §1

LOC_OS06G22820-cb001 = tested on: T3, LOC_OS06G22820-cb001
T3 sequence (whole entry): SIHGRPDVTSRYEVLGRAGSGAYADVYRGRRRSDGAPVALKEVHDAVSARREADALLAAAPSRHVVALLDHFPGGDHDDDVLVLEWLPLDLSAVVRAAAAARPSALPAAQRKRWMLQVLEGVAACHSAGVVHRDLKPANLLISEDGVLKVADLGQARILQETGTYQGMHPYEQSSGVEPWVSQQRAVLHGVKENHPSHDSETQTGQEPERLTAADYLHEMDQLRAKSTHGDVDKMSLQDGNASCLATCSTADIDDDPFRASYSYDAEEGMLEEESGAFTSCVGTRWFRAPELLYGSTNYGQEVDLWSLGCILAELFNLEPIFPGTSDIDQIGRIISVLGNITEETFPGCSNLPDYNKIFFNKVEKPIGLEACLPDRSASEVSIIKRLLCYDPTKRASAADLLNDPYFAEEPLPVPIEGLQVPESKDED
Method in brief: as §1

LOC_OS07G06570-cb004 = tested on: LOC_OS07G06570-cb004
Method in brief: as §1

LOC_OS07G07230-cb001 = tested on: LOC_OS07G07230-cb001
Method in brief: as §1

Compound | thermal shift delta Tm (LOC_OS02G45750-cb003) | thermal shift delta Tm (LOC_OS02G54510-cb004) | thermal shift delta Tm (LOC_OS03G04050-cb001) | thermal shift delta Tm (LOC_OS03G12390-cb001) | thermal shift delta Tm (LOC_OS03G27990-cb004) | thermal shift delta Tm (LOC_OS03G50450-cb001) | thermal shift delta Tm (LOC_OS03G50810-cb003) | thermal shift delta Tm (LOC_OS04G35114-cb001) | thermal shift delta Tm (LOC_OS04G38480-cb003) | thermal shift delta Tm (LOC_OS04G41100-cb001) | thermal shift delta Tm (LOC_OS04G57630-cb004) | thermal shift delta Tm (LOC_OS05G07850-cb002) | thermal shift delta Tm (LOC_OS05G16824-cb004) | thermal shift delta Tm (LOC_OS05G28520-cb001) | thermal shift delta Tm (LOC_OS05G30820-cb001) | thermal shift delta Tm (LOC_OS05G43570-cb004) | thermal shift delta Tm (LOC_OS06G16330-cb003) | thermal shift delta Tm (LOC_OS06G22820-cb001) | thermal shift delta Tm (LOC_OS07G06570-cb004) | thermal shift delta Tm (LOC_OS07G07230-cb001)
C=CC(=O)Nc1cccc(Nc2nc(Nc3ccc(NC4CN(CCF)C4)cc3OC)ncc2C(F)(F)F)c1 | 0.83 °C | 0.67 °C | 0.56 °C | 8.48 °C | 0.5 °C | 0.39 °C | 1.26 °C | 0.98 °C | 0.06 °C | 0.29 °C | 0.41 °C | 6.71 °C | 1.25 °C | 0.72 °C | 0.43 °C | 0.24 °C | -0.88 °C | 0.16 °C | 1.07 °C | 0.62 °C
Cc1ccc(-n2nc(C(C)(C)C)cc2NC(=O)NCc2cc(F)ccc2Oc2ccc3c(cnn3CCO)c2)cc1 [Pexmetinib (ARRY-614)] | 0.81 °C | 2.56 °C | 0.65 °C | 1.05 °C | 0.31 °C | 0.02 °C | 0.36 °C | 0.41 °C | 1.51 °C | 1.43 °C | 5.61 °C | 7.46 °C | -1.5 °C | 0.41 °C | 0.66 °C | 0.54 °C | 3.89 °C | 0.91 °C | 0.14 °C | -0.6 °C
Cc1c(Cn2c(C)nc3c(C(=O)O)cc(N4CCOCC4)cc32)cccc1C(F)(F)F | 0.34 °C | 0.11 °C | 0.14 °C | -0.17 °C | 0.07 °C | 0.48 °C | 0.29 °C | 0.99 °C | 0.75 °C | 0.4 °C | -0.06 °C | -0.15 °C | -2.15 °C | -0.07 °C | 0.36 °C | 0.33 °C | -0.16 °C | 0.35 °C | 1.32 °C | 0.5 °C
CCCCCCCCCCCCCCCCOP(=O)([O-])OCC[N+](C)(C)C [Miltefosine] | -1.69 °C | -3.98 °C | -6.02 °C | -3.65 °C | -2.36 °C | -1.33 °C | -3.31 °C | -3.53 °C | -0.41 °C | -0.66 °C | -0.37 °C | -1.01 °C | -3.83 °C | -3.02 °C | -0.84 °C | -1.92 °C | -5.12 °C | -0.23 °C | -2.61 °C | -2.12 °C
COc1cc2ncnc(Oc3ccc(CC(=O)Nc4cnn(C(C)C)c4)cc3)c2cc1OC | 0.54 °C | 0.74 °C | 0.53 °C | 0.37 °C | 0.19 °C | 0.01 °C | 0.5 °C | 2.1 °C | 1.49 °C | 0.32 °C | 1.78 °C | 8.95 °C | 0.86 °C | 0.43 °C | 0.37 °C | -0.02 °C | 0.82 °C | 0.41 °C | 1.54 °C | 0.45 °C
COc1cc(OC)c(C=C2C(=O)Nc3ccccc32)c(OC)c1 | -0.14 °C | 0.07 °C | -0.08 °C | -0.35 °C | 0.05 °C | -0.29 °C | -0.06 °C | 0.7 °C | 0.58 °C | 0.2 °C | 0.1 °C | 0.55 °C | -0.46 °C | 0.31 °C | 0.46 °C | -0.11 °C | -0.29 °C | 0.44 °C | 1.13 °C | 0.96 °C
